These results are taken from PubChem BioAssay (NCI).

Structures are written as SMILES. “And” between values parts separate entries of the source, which are not always exact repeats. Identical values can stand only once. This is part of a sample that, as a whole, favours compounds with a hit. Of some 83,000 tested, about 20% had one in any assay.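 Each cell line was grown in a 96-well plate and treated with one concentration of compound for 48 hours. Values below 10 were considered active.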 Values without a mark were called inactive. The source made the active and inactive calls.

The test concerns MDA-MB-468 breast. Put plainly: NCI-60 one-dose screen, 48 h (100 = growth as untreated, 0 = no growth, -100 = all killed). The conditions noted are these: 10 µM unless noted.
`COC(=O)[C@@]1(C)CC[C@]2(C)CC[C@]3(C)C4=CC=C5C(=CC(=O)C(O)=C5C)[C@]4(C)CC[C@@]3(C)[C@@H]2C1`: the growth is -66.9% (active). `COc1cc(C2(C#N)CCN(C)CC2)cc(OC)c1OC`: the growth was 108%. Regarding `CCN1C(=O)CC(=O)N(CC)C1=S`, the growth is 93.1%. The figure for `CC1(C)N=C(N)N=C(N)N1c1cccc(C(=O)Nc2cccc(S(=O)(=O)F)c2)c1` is 94.6%; for `COc1ccc(/C=C(/C)[N+](=O)[O-])cc1OC` it is -87.6% (active) and -87% (active); for `CCC[CH2][Sn]([CH2]CCC)([CH2]CCC)[O]C(=O)CC` it is -88% (active). The figure for `O=C1C2C(C(=O)[N]1[Hg][c]1ccccc1)C1(Cl)C(Cl)=C(Cl)C2(Cl)C1(Cl)Cl` (stereo not given) is -72.7% (active); for `COC(=O)C12CC(NC(=O)c3csc([C@@H](C[C@H](C(C)C)N(C)C(=O)[C@@H](NC(=O)[C@H]4CCCCN4C)C4CC4)OC(C)=O)n3)(C1)C2` it is 30.1%; for `CC[C@H](C)[C@H](NC(=O)[C@H]1CCCCN1C)C(=O)N(C)[C@H](C[C@@H](OC(C)=O)c1nc(C(=O)NC23CC(C(=O)OC)(C2)C3)cs1)C(C)C` it is 4.52% (active). As for `CC(=O)C1CCC2C3CC=C4CC(OC(=O)Cc5ccc(N(CCCl)CCCl)cc5)CCC4(C)C3CCC12C` (stereo not given), the figure is 94.7%; as for `CC12CCC3C4CCC(=O)C=C4CCC3C1CC1CC(=O)OC12` (stereo not given), 102%. In the case of `CC[C@H](C)[C@H](NC(=O)c1ccccn1)C(=O)N(C)[C@H](C[C@@H](OC(C)=O)c1nc(C(=O)N[C@@H](Cc2ccccc2)C[C@H](C)C(=O)OC)cs1)C(C)C`, the growth was -7.06% (active).

`COc1ccc(/C=C(\C)[N+](=O)[O-])cc1OC`: the growth is -77.3% (active). As for `COc1cc(CNCCc2ccc(Cl)cc2)cc(OC)c1O`, the figure is 43.5%; as for `O=[N+]([O-])c1ccc(CI)cc1`, 75.6%; as for `CC/C(Cc1ccccc1)=C(\c1ccc(OCCN2CCCC2)cc1)c1ccc(OC(=O)NCc2ccccc2)cc1`, 14.8%. As for `CC[S][Hg][Cl]`, the figure is 116%; as for `Clc1cccc(Cl)c1Cl`, 107%. As for `CC[C@H](C)[C@H](NC(=O)[C@H]1CCCCN1C)C(=O)N(C)[C@H](C[C@@H](O)c1nc(C(=O)N[C@@H](Cc2ccccc2)C[C@H](C)C(=O)O)cs1)C(C)C`, the figure is 70.1%; as for `Nc1ccc2c(c1)Cc1cc(N)ccc1-2`, 67.3%; as for `CN(CCCCN(C)CCOS(C)(=O)=O)CCOS(C)(=O)=O`, 76.9%.

On to `COC(=O)[C@@H](C)C[C@H](Cc1ccccc1)NC(=O)c1csc([C@@H](C[C@H](C(C)C)N(C)C(=O)[C@@H](NC(=O)[C@H]2CCCCN2C)c2ccc(F)cc2)OC(C)=O)n1`, for which the growth was 2.95% (active). `CC(=O)O[C@H](C[C@H](C(C)C)N(C)C(=O)[C@@H](NC(=O)[C@H]1CCCCN1C)C(C)C)c1nc(C(=O)N[C@@H](Cc2ccccc2)C[C@H](C)C(=O)O)c(C)s1`: the growth is 11.4%. The figure for `O=C1NC(=O)C(Cc2ccccc2)(Cc2ccccc2)C(=O)N1` is 113%; for `O=C1C(Cl)=C(N2CCOCC2)C(=O)c2ccccc21` it is -81% (active); for `CC(C)(NC(=O)c1nn(CCCCCF)c2ccccc12)c1ccccc1` it is 93.9%. As for `C=C1[C@@H](C)[C@H]2[C@H](Cc3ccccc3)NC(=O)[C@]23[C@@H](O)/C=C/[C@@](C)(O)C(=O)[C@@H](C)C/C=C/[C@H]3[C@@H]1O`, the figure is -39% (active); as for `C=CCC1(CC)C(=O)NC(=S)NC1=O`, 97.4%. For `CC1(C)N(Nc2ccccc2)C(=O)C2CCCN21` (stereo not given), the growth is 79.2%. As for `CC(C)=CCC[C@H](C(=O)O)[C@@H]1CC[C@]2(C)C3=C(CC[C@@]12C)[C@@]1(C)CC[C@H](O)C(C)(C)[C@@H]1CC3`, the figure is 107%. For the molecule `COC(=O)C12C3C4C1C1C2C3C41NC(=O)c1csc([C@@H](C[C@H](C(C)C)N(C)C(=O)[C@@H](NC(=O)[C@H]2CCCCN2C)C2CC2)OC(C)=O)n1` (stereo not given in full), the growth is 29.6%. The figure for `c1cnc2[nH]cc(-c3csc(-c4cn(CCCCN5CCOCC5)c5ccccc45)n3)c2c1` is 35.1%.

With `CCCCCCCCCCCCCCCCCC1OC[C@@H](COC(=O)O[C@@H](C(=O)O[C@H]2C[C@@]3(O)[C@@H](OC(=O)c4ccccc4)[C@@H]4[C@]5(OC(C)=O)CO[C@@H]5C[C@H](O)[C@@]4(C)C(=O)[C@H](OC(C)=O)C(=C2C)C3(C)C)[C@@H](NC(=O)c2ccccc2)c2ccccc2)O1` (stereo not given in full), the growth was 21%.

In the case of `COC(=O)[C@@H](C)C[C@H](Cc1cn(C)c2ccccc12)NC(=O)c1csc([C@@H](C[C@H](C(C)C)N(C)C(=O)[C@@H](NC(=O)[C@H]2CCCCN2C)C(C)C)OC(C)=O)n1`, the growth is 28.6%. As for `NC(=O)c1c(Br)c(Br)c(Br)c(Br)c1C(=O)O` (tested in a mixture with another compound), the figure is 93.7% and 101%. As for `C[C@]12C[C@@H](CO)[C@H](O)C[C@@H]1CC[C@@H]1[C@@H]2CC[C@]2(C)[C@@H](O)CC[C@@H]12`, the figure is 106%; as for `CC[C@H](C)[C@@H]([C@@H](CC(=O)N1CCC[C@H]1[C@H](OC)[C@@H](C)C(=O)N[C@H](C)[C@@H](O)c1ccccc1)OC)N(C)C(=O)[C@@H](NC(=O)[C@@H](NC)C(C)C)C(C)C`, 37%; as for `N#CC(C#N)=Cc1ccc2ccccc2c1`, 105%. As for `COc1ccc(N(CC(=O)NCCC[Te]c2ccccc2)C(=O)CCSC2=C(C)C(=O)c3ccccc3C2=O)cc1`, the figure is -58.1% (active); as for `CC[CH2][Pb]([CH2]CC)([CH2]CC)[O]C(=O)C(F)(F)F`, -90.1% (active).
